The record followed here is PubChem BioAssay.

For assay [1], the system named is Human papillomavirus type 1a protein E7 (residues 44-93). Kind of assay: HPV1a E7 fragment binders on microarrays, primary screen, biochemical, small-molecule microarray, residues 44-93, 635 nm fluorescence (AID 1108).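 Further: E7 fragment applied at 1 µg/mL in TBST for 1 h at 4 C; score combines spot fluorescence with its signal to noise ratio.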 The following applies: small-molecule microarray binding, fluorescence 635 nm; higher = more signal.
Assay [2] is described as follows: modulators of HCV replicon luciferase signal, primary screen, HCV replication inhibitor project, Huh7 cells, luciferase reporter (AID 1109).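 Further: huh7 hepatoma cells harbouring a luciferase neomycin HCV replicon reporter; luciferase luminescence as measure of HCV replicon replication; test concentration not given here.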 As to conditions: 48 h, higher = more signal. On the technique in general: Replicon systems follow genome replication, usually without infectious particles.
Assay [3] addresses Left-right determination factor 2 (Homo sapiens) (UniProt O00292). Briefly: LEFTY2 binders on small-molecule microarrays, primary screen, biochemical, small-molecule microarray, 635 nm fluorescence scan (AID 1110). As to conditions: LEFTY2 binding, higher = more signal.
Assay [4] deals with Calmodulin-1 (Homo sapiens) (UniProt P0DP23). Briefly: CALM1 binders on microarrays, EGTA buffer, profiling panel, biochemical, small-molecule microarray, Cy5-labelled CALM1 (AID 1111).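 Further: labelled calmodulin applied in Tris saline Tween buffer holding calcium plus EGTA and DTT.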 The following applies: Cy5-CALM1 binding fluorescence, higher = more signal.
Assay [5] has the same target. Kind of assay: calcium-bound CALM1 binders on microarrays, profiling panel, artefact control for SMM control-protein annotation, biochemical, small-molecule microarray, Cy5-labelled CALM1, plus calcium (AID 1112).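 Further: score merges spot fluorescence with signal to noise from triplicate slides.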 As to conditions: Cy5-CALM1 binding fluorescence, higher = more signal.
The nature of assay [6]: small-molecule microarray binders of probe aWnt5a, primary screen, biochemical, biotinylated probe, 635/667 nm fluorescence (AID 1113).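 Further: score merges 667 nm fluorescence intensity with signal-to-noise per printed feature.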 As to conditions: higher = more signal.
A short description of assay [7]: small-molecule microarray binders of probe aShh, primary screen, biochemical, biotinylated probe, 635/667 nm fluorescence (AID 1114).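 Further: probe is biotin-labelled aShh protein from a stem cell growth factor screen; measures binding of labelled protein to compounds printed on the slide; score merges feature fluorescence at 667 nm with signal-to-noise.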 The following applies: higher = more signal.
The nature of assay [8]: small-molecule microarray binders of probe aNog, primary screen, biochemical, biotinylated probe, 635/667 nm fluorescence (AID 1115).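 Further: probe is biotinylated aNog protein used at 0.15 µg/mL for 1 h at 4 C; z-score combines 667 nm fluorescence of each spot with its signal to noise.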 As to conditions: higher = more signal.
Assay [9] concerns the target Torsin-1A-interacting protein 1 (Homo sapiens) (UniProt Q5JTV8). Kind of assay: LAP1 binders from COS7 cell lysate, primary screen, small-molecule microarray, 635/667 nm fluorescence (AID 1116). The following applies: COS7-hLAP1 lysate binding, 635 nm fluorescence, higher = more signal.
Assay [10] has as its target Alpha-bungarotoxin (Bungarus multicinctus) (UniProt P60615). Kind of assay: alpha-bungarotoxin binders on microarray, profiling panel, artefact control for SMM control protein annotation, biochemical, small-molecule microarray, Alexa647 label, 635/667 nm fluorescence (AID 1117). The following applies: alpha-BTX-A647 binding fluorescence, higher = more signal.

The structures appear in SMILES notation.

Chain of Torsin-1A-interacting protein 1 (Homo sapiens) (Q5JTV8 whole entry, looked up): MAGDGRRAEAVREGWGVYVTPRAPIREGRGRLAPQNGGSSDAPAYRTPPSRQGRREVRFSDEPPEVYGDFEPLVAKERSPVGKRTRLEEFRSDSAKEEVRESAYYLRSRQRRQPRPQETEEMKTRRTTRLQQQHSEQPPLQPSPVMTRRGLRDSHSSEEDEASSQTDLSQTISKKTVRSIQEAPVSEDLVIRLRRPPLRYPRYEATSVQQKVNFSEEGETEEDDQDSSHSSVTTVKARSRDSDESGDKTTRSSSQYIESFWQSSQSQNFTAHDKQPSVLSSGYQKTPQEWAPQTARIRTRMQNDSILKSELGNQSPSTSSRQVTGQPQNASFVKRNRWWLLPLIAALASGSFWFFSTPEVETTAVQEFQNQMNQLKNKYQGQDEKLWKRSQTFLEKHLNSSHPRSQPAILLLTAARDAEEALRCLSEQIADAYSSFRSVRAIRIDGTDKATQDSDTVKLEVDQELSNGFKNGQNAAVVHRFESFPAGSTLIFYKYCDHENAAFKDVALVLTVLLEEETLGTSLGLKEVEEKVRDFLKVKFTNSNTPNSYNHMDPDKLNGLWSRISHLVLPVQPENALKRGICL
Chain of Alpha-bungarotoxin (Bungarus multicinctus) (P60615 whole entry, looked up): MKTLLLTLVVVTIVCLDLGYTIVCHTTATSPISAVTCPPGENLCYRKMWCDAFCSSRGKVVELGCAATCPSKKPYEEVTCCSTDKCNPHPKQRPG
Chain of Left-right determination factor 2 (Homo sapiens) (O00292 whole entry, looked up): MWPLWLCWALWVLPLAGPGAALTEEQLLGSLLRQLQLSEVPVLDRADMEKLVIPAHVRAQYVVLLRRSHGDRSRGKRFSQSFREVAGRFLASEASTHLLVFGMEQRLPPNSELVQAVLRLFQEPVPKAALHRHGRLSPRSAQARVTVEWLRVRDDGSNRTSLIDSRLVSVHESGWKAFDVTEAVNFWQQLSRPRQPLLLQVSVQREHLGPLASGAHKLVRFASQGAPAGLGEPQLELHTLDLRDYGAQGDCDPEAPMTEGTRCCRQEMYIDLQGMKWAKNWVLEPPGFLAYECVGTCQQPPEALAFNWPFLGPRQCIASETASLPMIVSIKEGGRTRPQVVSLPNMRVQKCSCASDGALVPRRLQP

For the compound `Cc1ccc(S[C@]2(C(=O)NCCCN(C)C)CC(=O)N(Cc3ccccc3)[C@@H]2c2ccc(CO)cc2)cc1`, the composite z-score in [1] was -0.364; in assay [3], -1.03; in assay [4], -0.676; in assay [5], -0.674; in [6] it was -0.184; in assay [7] it was -0.145. In addition, the composite z-score was found to be 0.604 in assay [8], 1.17 in [9] and 0.75 in [10]. Further, in [2], the z-score is -1.7.
Regarding `COC(=O)[C@@]1(Cc2ccc(F)cc2)[C@H]2c3cc(C(=O)N(C)C)n(Cc4ccccn4)c3C[C@H]2CN1C(=O)c1ccccc1`, the composite z-score in assay [1] was 1.4; in assay [3] it was 0.256; in [4], 0.63; in assay [5], 0.681; in assay [6], -0.195; in assay [7], -0.333. In addition, the composite z-score is 0.535 in [8], 1.11 in assay [9] and 0.0404 in [10]. The z-score in assay [2] was -1.39.
In the case of `CC(c1ccccc1)C(O)C1C=CC2C(=O)N(Cc3ccccc3)C(=O)C2N1n1cnnc1` (stereo not given), the composite z-score in assay [1] is 1.12; in assay [3], 0.202; in assay [4], -0.133; in assay [5] it was 0.13; in assay [6] it was 0.0657; in assay [7], 0.297. The results for the composite z-score in assay [8], in [9] and in assay [10] were 0.49, 0.0111 and 0.512, respectively. Further, the z-score in assay [2] was -0.562.
As to `[N-]=[N+]=Nc1ccccc1[C@@H]1OC(c2ccc(OCCCO)cc2)=N[C@]1(CCS(=O)(=O)c1ccccc1)C(=O)O`, the composite z-score was 1.42 in [1]; 0.459 in [3]; 1.35 in assay [4]; 0.304 in assay [5]; 0.383 in assay [6]; -0.0146 in [7]. For the same compound, the composite z-score was -0.0345 in [8], 0.677 in [9] and 1.55 in assay [10]. The same compound yielded a z-score in assay [2] of 0.666.
In the case of `COC(=O)c1c2oc(c1C(=O)OC)C(=O)N[C@H](Cc1ccccc1)Cn1nncc1C1(CCCCC1)NC(=O)N[C@H](CO)CC2`, the composite z-score in [1] is 0.613; in [3], 0.0801; in assay [4], -0.16; in [5] it was -0.661; in assay [6], -0.0179; in assay [7], -0.138. Besides, the figures for the composite z-score in [8], in assay [9] and in [10] were -0.308, -0.208 and -0.181, respectively. In assay [2], this compound registered a z-score of -0.398.
`O=C1O[C@H](c2ccccc2)[C@H](c2ccccc2)N2[C@H]1[C@@H](C(=O)Nc1nc3ccccc3s1)[C@]1(C(=O)Nc3ccc(C#CC4=CCCCC4)cc31)[C@H]2c1ccc(OCCO)cc1`: the composite z-score is 0.945 in assay [1]; 0.56 in [3]; 1.36 in assay [4]; 0.536 in [5]; -0.176 in assay [6]; -0.188 in [7]. For the same compound, the composite z-score in assay [8] was 1.37; in assay [9] it was -0.513; in assay [10], 2.12. In assay [2], this compound showed a z-score of -1.91.
Consider `O=C(NCC(O)CO)[C@@]1(Cc2ccccc2)COC(c2ccc(OCCCO)cc2)=N1` (stereo not given in full), for which the composite z-score in assay [1] is 0.422; in [3], -0.483; in assay [4] it was 0.77; in assay [5] it was 1.11; in assay [6], -0.0704; in assay [7], -0.283. The results for the composite z-score in assay [8], in assay [9] and in assay [10] were -0.134, 0.561 and -0.363, respectively. Further, the z-score in [2] is -0.992.
For `CCCNC(=O)[C@@]1(C)c2ccccc2C(=O)N(Cc2cc(C(F)(F)F)cc(C(F)(F)F)c2)[C@H]1c1ccc(CO)cc1`, the composite z-score in assay [1] is 1.23; in assay [3] it was -0.657; in assay [4], 0.0189; in assay [5] it was 0.168; in assay [6], 0.0377; in [7], -0.297. For the same compound, the composite z-score in assay [8] is -0.158; in [9] it was 1.61; in assay [10] it was 0.919. This compound showed a z-score in assay [2] of -1.16.
As to `CCOC(=O)C1=CC[C@@H](c2cccc(Cl)c2)N(S(=O)(=O)c2ccc(C)cc2)[C@H]1c1ccc(C#N)cc1`, the composite z-score in [1] turned out to be 1.41; in assay [3], 0.838; in [4] it was 1.55; in assay [5], 0.736; in assay [6], 0.0266; in assay [7], 0.0638. For the same compound, the composite z-score in [8] was found to be 0.978; in assay [9], 1.32; in assay [10] it was 1.39. This compound yielded a z-score in assay [2] of -1.95.
`CN(C)CCCCCCNC(=O)[C@@H]1C[C@@H]2C(=O)N[C@@H](Cc3ccccc3)C(=O)N2[C@@H]1c1cccc(OCCO)c1`: the composite z-score in assay [1] is 1.39; in assay [3], 0.637; in [4], -0.345; in assay [5], -0.287; in assay [6] it was -0.0472; in assay [7], 0.0756. In addition, the composite z-score was 0.109 in [8], 1.93 in [9] and 2.64 in assay [10]. The compound also showed a z-score in assay [2] of 1.73.
As to `COC(=O)c1nc2oc1CC[C@@H](CO)NC(=O)N(C)Cc1cn(nn1)C[C@H](Cc1ccccc1)NC2=O`, the composite z-score in assay [1] is -0.205; in assay [3], -1.11; in assay [4] it was -0.423; in assay [5] it was 0.376; in assay [6], -0.129; in assay [7] it was 0.0639. Moreover, the composite z-score amounted to 0.582 in [8], 0.481 in assay [9] and 0.981 in [10]. This compound also registered a z-score in assay [2] of 1.34.
As to `O=C1OCCC/C=C\[C@H]2OC34C=CCN(CCN5CCOCC5)C(=O)[C@H]3N(CCO)C(=O)[C@@H]4C12` (stereo not given in full), the composite z-score was -0.359 in assay [1]; -0.416 in assay [3]; -0.0877 in [4]; 0.124 in [5]; -0.176 in assay [6]; -0.2 in assay [7]. Besides, the composite z-score is 0 in assay [8], -0.0137 in assay [9] and -0.938 in assay [10]. Besides, the z-score in [2] was found to be 0.0112.
Consider `CN(C)CCCC[C@@H]1NC(=O)[C@H]2C[C@@H](C(=O)NCCCCCNC(=O)CS)[C@@H](c3ccc(O)cc3)N2C1=O`, for which the composite z-score was -0.781 in assay [1]; -1.34 in assay [3]; -0.0462 in assay [4]; 0.586 in assay [5]; -0.124 in [6]; -0.0396 in assay [7]. The composite z-score is -0.0793 in assay [8], 0.172 in [9] and 0.808 in assay [10]. Further, the z-score in assay [2] worked out at 0.579.
